Data: PubChem BioAssay (NCI)
The panel holds about 79,000 compounds, 15% with a hit somewhere; the sample as a whole holds those more often. Cut-off read from the data, not from the text of the source: active = growth inhibition above about 70%; inactive = the rest.

Columns and labels:
[1] = NCI Yeast Anticancer Drug Screen. Data for the rad50 strain (AID 155);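 note: 0% = growth of vehicle-only cultures of the same strain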; details: S. cerevisiae rad50 strain growth inhibition; at 50.0 µM; stronger effect = higher value
Procedure, shortened: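 Inhibition values express reduced yeast growth in compound-treated cultures relative to vehicle-treated controls.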

[2] = NCI Yeast Anticancer Drug Screen. Data for the mec2-1 strain (AID 157); details: S. cerevisiae mec2-1 strain, at 50.0 µM, stronger effect = higher value
Procedure, shortened: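 Strain: mec2-1 (DNA repair/cell cycle alteration). Compound exposure, then growth measured; inhibition expressed relative to vehicle.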

[3] = NCI Yeast Anticancer Drug Screen. Data for the sgs1 mgt1 strain (AID 161);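 note: 0% = growth of cultures given vehicle only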; details: S. cerevisiae sgs1 mgt1 strain, at 50.0 µM, stronger effect = higher value
Procedure, shortened: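 Test agents were incubated with a DNA-repair-mutant yeast strain. Growth was then read and compared against vehicle-treated controls.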

[4] = NCI Yeast Anticancer Drug Screen. Data for the cln2 rad14 strain (AID 165);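 note: 0% = growth equal to vehicle treated cultures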; details: S. cerevisiae cln2 rad14 strain, at 50.0 µM, stronger effect = higher value
Procedure, shortened: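 Compounds are applied to the cln2 rad14 yeast strain, and growth is then compared with that of vehicle-treated cultures to give inhibition.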

[5] = NCI Yeast Anticancer Drug Screen. Data for the bub3 strain (AID 167); details: S. cerevisiae bub3 mutant strain, at 50.0 µM, stronger effect = higher value
Procedure, shortened: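 Steps: expose the mutant yeast strain to compound; grow alongside vehicle-treated cultures; measure growth; express inhibition against the vehicle cultures.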

[6] = NCI Yeast Anticancer Drug Screen. Data for the mlh1 rad18 strain (AID 175); details: S. cerevisiae mlh1 rad18 strain growth inhibition; at 50.0 µM; stronger effect = higher value
Procedure, shortened: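 Read-out is yeast growth inhibition, calculated against vehicle-only controls. The compound was applied to a strain engineered with DNA damage repair alterations.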

Measured: growth inhibition

O=C(Nc1ccc(C(=O)O)cc1)Nc1cccc(F)c1
inactive: [1] 14.8% | [2] 8.35% | [3] 10.2% | [4] 14.6% | [5] 22.6% | [6] 13.8%

Cc1ccc(N=NN(C)C)cc1
inactive: [1] 2.55% | [2] 3.65% | [3] -9.55% | [4] -2.6% | [5] 1.55% | [6] 33%

CC1(C)C(=O)/C=C\C(=O)C(C)(C)C(=O)/C=C\C(=O)C(C)(C)C(=O)/C=C\C(=O)C(C)(C)C(=O)/C=C\C1=O
inactive: [1] 12.1% | [2] 0.25% | [3] -9.05% | [4] 10.5% | [5] -13.2% | [6] 12.7%

ONc1ccccc1
inactive: [1] 15.3% | [2] 6.1% | [3] 11.8% | [4] 16.7% | [5] 28.1% | [6] 16.6%

CC12CCC(O)CC1=CCC1C2CCC2(C)C1CC1=CC(C#N)C(=O)NC12O (stereo not given)
inactive: [1] 3.55% | [2] 6.85% | [3] 1.35% | [4] -65.4% | [5] -0.3% | [6] 17.2%

CN=C(NC(=S)N(C)C)N(C)C
inactive: [1] -4.3% | [2] -6.85% | [3] -9.4% | [4] -7.85% | [5] -14.1% | [6] 2.75%

Cc1cccc(C)c1NC(=O)C(=O)/C(=C(\N)c1ccccc1)c1ccccc1
inactive: [1] -14.3% | [2] -9.5% | [3] -15.2% | [4] 29.8% | [5] 10.2% | [6] -9.15%

CC1(C)CCC23CCC4(C)C(CCC5C6(C)CCC(=O)C(C)(C)C6CCC54C)C2C1OC3 (stereo not given)
inactive: [1] -27.4% | [2] -4.15% | [3] -4.05% | [4] 20.9% | [5] -0.7% | [6] -5.1%

O=C(N=C1SCCN1C(=O)C(C(F)(F)F)C(F)(F)F)C(C(F)(F)F)C(F)(F)F
inactive: [1] -20.6% | [2] -3.5% | [3] 4.95% | [4] 28.4% | [5] 2.3% | [6] -36.9%

COc1ccc(C(=O)Oc2ccc(C)c(CC(Cl)(Cl)Cl)c2)cc1
inactive: [1] -6.1% | [2] -9.5% | [3] 6.75% | [4] -12.3% | [5] -6.35% | [6] -14.4%

CC1CCCN(C(=O)/C=C/c2ccccc2)C1 (stereo not given)
inactive: [1] 9.25% | [2] -19.2% | [3] -6.45% | [4] -45.8% | [5] 6.3% | [6] -3.8%

O=[N+]([O-])c1ccc(OC2CC3C4C=CC3C2C4)c([N+](=O)[O-])c1 (stereo not given)
inactive: [1] -27.9% | [2] -17.1% | [3] -5.45% | [4] 20.8% | [5] -9.6% | [6] -24.6%

OCC1OC(OC2CCCCC2)C(O)C(O)C1O (stereo not given)
inactive: [1] -1.45% | [2] 51.5% | [3] 21.9% | [4] -5.05% | [5] 24.6% | [6] 32.8%

CC(C)n1c(=O)nc(-c2ccccc2)c2cc3c(cc21)OCO3
inactive: [1] 27.3% | [2] 18.8% | [3] 51.4% | [4] 7% | [5] 47.9% | [6] 8.65%

CCCN(CCC)C(=O)c1c(Cl)c2cccnc2n2c(C)cnc12
inactive: [1] 5.35% | [2] 19.7% | [3] 26.6% | [4] 18.7% | [5] 15.1% | [6] 31.3%

COC(=O)C1=CN=C(C(=O)OC)NN1
inactive: [1] 13.9% | [2] 0.25% | [3] -8.6% | [4] 15.8% | [5] -4.45% | [6] 3.15%

O=c1c(SCc2ccc(Cl)cc2Cl)c(SCc2ccc(Cl)cc2Cl)cnn1-c1ccccc1
inactive: [1] 16.8% | [2] -1.4% | [3] 7.3% | [4] 23.9% | [5] 1.05% | [6] 4.05%

COC(=O)O[C@H]1CC[C@@]2(C)C(=CC[C@H]3[C@@H]4CC[C@H]([C@H](C)CCCC(C)C)[C@@]4(C)CC[C@@H]32)C1
inactive: [1] -21.6% | [2] -29.8% | [3] -5.6% | [4] 6.75% | [5] -11.8% | [6] -5.3%

CC12C=CC(=O)C=C1CCC1C3CC(F)C(O)(C(=O)CO)C3(C)CC(O)C12F (stereo not given)
inactive: [1] -6.35% | [2] 2.25% | [3] 3.25% | [4] 25.2% | [5] 14.8% | [6] 3.3%

CCC(=O)Cc1ccc(OC)c(OC)c1
inactive: [1] -0.3% | [2] -3.5% | [3] 19.6% | [4] 7.3% | [5] 9.35% | [6] 2.5%

CCOc1ccc(N=Cc2cc(Br)ccc2O)cc1
inactive: [1] 2.55% | [2] 0.6% | [3] 1.5% | [4] -0.5% | [5] 1.15% | [6] -13.4%

CCC(=O)/C=C/c1ccc(Cl)cc1
inactive: [1] 10.7% | [2] 8% | [3] 7.75% | [4] -25.6% | [5] -14.7% | [6] 11.3%

O=C(NI1OC(=O)c2ccccc21)c1ccc(Cl)cc1
inactive: [1] -9% | [2] 6.05% | [3] -38% | [4] -17.5% | [5] -33.6% | [6] -5.6%

NC(=O)C12C3C4C1C1C2C3C41C(N)=O (stereo not given)
inactive: [1] 29.1% | [2] 12.4% | [3] -1.7% | [4] 16.5% | [5] -5.8% | [6] 20.6%

C=CCSc1nc2ccc(NC(C)=O)cc2s1
inactive: [1] 42.8% | [2] 10.2% | [3] 7.8% | [4] 19.3% | [5] 20% | [6] 16.7%

CC[N+](C)(CC)Cc1ccc([NH-])c([NH-])c1.[Cl][Pt+2][Cl]
inactive: [1] 35.1% | [2] 27.4% | [3] 36% | [4] 37.2% | [5] -13.7% | [6] 28.4%

CCCCCCCC(CCCCCCC)(C(=O)OCC)C(=O)OCC
inactive: [1] 7.1% | [2] -1.65% | [3] 9.1% | [4] -37.5% | [5] 0.25% | [6] 0.9%

COC(=O)c1ccc(S(=O)(=O)O)cc1[N+](=O)[O-]
inactive: [1] 3.05% | [2] 11.9% | [3] 2.5% | [4] -11.2% | [5] 11.8% | [6] 24.4%

Cc1ccc(NC(=O)COc2ccc(Cl)cc2)c(C)c1
inactive: [1] 2.9% | [2] 11% | [3] 12.8% | [4] 9.45% | [5] 16.2% | [6] 0.75%

NNC(=O)c1c[nH]c2ccccc2c1=O
inactive: [1] 3.7% | [2] 13.1% | [3] 0.85% | [4] -20.6% | [5] 5.1% | [6] 5.4%

CC(C)CCCC(C)[C@H]1CC[C@H]2[C@@H]3CC[C@H]4C[C@@H](CCC=C(c5cc(Cl)c(O)c(C(=O)OC(C)C)c5)c5cc(Cl)c(O)c(C(=O)OC(C)C)c5)CC[C@]4(C)[C@H]3CC[C@]12C (stereo not given in full)
inactive: [1] 17.7% | [2] 9.05% | [3] 23.1% | [4] 18.7% | [5] 11.5% | [6] -32.5%

O=C(O)c1c[nH]c2c(ccc3[nH]cc(C(=O)O)c(=O)c32)c1=O
inactive: [1] -14.1% | [2] -36.4% | [3] -33.2% | [4] -32.2% | [5] -40.7% | [6] -13.6%

CCOC(=O)c1c(Cl)c(CC)c(Cl)n2c1nc1ccccc12
inactive: [1] -12.7% | [2] -7.45% | [3] 14.8% | [4] -9.6% | [5] -2.8% | [6] 4.05%

O=S(=O)(O)NNc1ccc(N=Nc2ccccc2)cc1
inactive: [1] 0.2% | [2] -12.9% | [3] -3.95% | [4] 11.3% | [5] -0.75% | [6] 4.75%

CCc1nc(N)nc(N)c1-c1ccc(Cl)c(NC(C)=O)c1
inactive: [1] 8.9% | [2] -3.6% | [3] -7.6% | [4] 10.1% | [5] 6.6% | [6] 1.95%

O/N=C(/CN1CCOCC1)c1ccccc1
inactive: [1] -7.25% | [2] 7.9% | [3] -0.25% | [4] -20.9% | [5] 8.4% | [6] 0%

NC(=S)N/N=C\c1ncccc1OCc1cccc(N)c1
inactive: [1] 32.3% | [2] 46.9% | [3] 42% | [4] 5.6% | [5] 37.4% | [6] 29.2%

COC(=O)c1cc(C)n(C)c(=O)c1CNS(=O)(=O)c1ccc(C)cc1
inactive: [1] -1.25% | [2] 6.45% | [3] 0.85% | [4] -6% | [5] -2.8% | [6] -12.3%

O=C1OC2C(Cl)CC(Cl)CC2C=C1c1cccc([N+](=O)[O-])c1 (stereo not given)
inactive: [1] -3.3% | [2] 12.2% | [3] -16.6% | [4] -21.9% | [5] 11.8% | [6] -0.4%

Cc1c(C)c(Cl)c(C)c(C(Cl)(Cl)Cl)c1C
inactive: [1] 0.85% | [2] -1.3% | [3] 2.05% | [4] 12.2% | [5] -0.65% | [6] -6.25%
